Data as given in PubChem BioAssay (Tox21).
Records with an inconclusive call do not appear. The source made the active and inactive calls. Unless noted, calls come from the whole dose curve; as a rule, active = well fitted curve in the direction sought with a large enough effect in the repeat runs; inconclusive = weak or mixed curves; inactive = no such curve, though single readings can be large; an effect the other way counts as inactive or inconclusive.

Experiments:
[1] = A CellTox Green Cytotoxicity Assay to monitor cytotoxicity in HEK293 cells - 32 hour (AID 1224881); note: nearly all actives have a fitted effect of over 40% in size; note: potency is the fitted concentration of half-maximal effect
Method in brief: (§1)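 Fluorescence from a DNA-binding dye excluded by viable cells was measured repeatedly in the same HEK293 wells (600 cells/well) during continuous compound exposure at 37 C. Each assay gives one read point: 0, 8, 16, 24, 32 or 40 h.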

[2] = A CellTox Green Cytotoxicity Assay to monitor cytotoxicity in HepG2 cells - 0 hour (AID 1224882); note: nearly all actives have a fitted effect of over 35% in size
Method in brief: (§2)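 Real-time cytotoxicity: fluorescence of a cell-impermeant cyanine dye binding DNA of dead HepG2 cells, measured repeatedly (0–40 h) during compound exposure at 37 C. Cells seeded 600/well with reagent, dosed after 5 h.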

[3] = A CellTox Green Cytotoxicity Assay to monitor cytotoxicity in HepG2 cells - 32 hour (AID 1224883); note: nearly all actives have a fitted effect of over 50% in size; note: potency is the fitted concentration of half-maximal effect
Method in brief: as §2

[4] = qHTS RealTime-Glo MT Cell Viability Assay in HEK293 cells - 8 hour (AID 1224887); note: nearly all actives have a fitted effect of over 50% in size; note: potency is the fitted concentration of half-maximal effect; for activity change, negative = cytotoxicity: top concentration of the series differs between compounds
Method in brief: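 Luminescence, which tracks viable cell number through reduction of the prosubstrate to a NanoLuc substrate, was read over continuous 37 C culture. Cells (600/well) were premixed with reagent and rested 5 h before 23 nL of compound in DMSO was pinned.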

[5] = A CellTox Green Cytotoxicity Assay to monitor cytotoxicity in HEK293 cells - 16 hour (AID 1224888); note: nearly all actives have a fitted effect of over 35% in size; note: potency is the fitted concentration of half-maximal effect
Method in brief: as §1

[6] = qHTS RealTime-Glo MT Cell Viability Assay in HepG2 cells - 0 hour (AID 1224889); note: nearly all actives have a fitted effect of over 50% in size; note: potency is the fitted concentration of half-maximal effect
Method in brief: (§3)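 Cells + NanoLuc/prosubstrate dispensed (600 cells/well) → 5 h at 37 C/5% CO2 → compounds in DMSO transferred → 40 h incubation at 37 C, luminescence read at 0, 8, 16, 24, 32, 40 h.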

[7] = qHTS assay to identify small molecule antagonists of the estrogen receptor alpha (ER-alpha) signaling pathway using the BG1 cell line in the presence of 0.1 nM 17-beta-estradiol - cell viability counter screen (AID 1259241); note: nearly all actives have a fitted effect of over 40% in size; note: potency is the fitted concentration of half-maximal effect
Method in brief: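 Cells were plated and left 24 hr, compounds in DMSO were pinned in, 17beta-estradiol was added to 0.1 nM final, and after 22 hr CellTiter-Fluor reagent was added for 30 min before fluorescence was read.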

[8] = qHTS assay to identify small molecule antagonists of the androgen receptor (AR) signaling pathway using the MDA cell line in the presence of 0.5 nM R1881 - cell viability counter screen (AID 1259242); note: nearly all actives have a fitted effect of over 45% in size; note: potency is the fitted concentration of half-maximal effect
Method in brief: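 Live-cell protease activity was measured by CellTiter-Fluor fluorescence after 30 min. Before that, MDA-kb2 MMTV-luciferase cells had 16 hr at 37C without CO2, exposed to test compounds and 0.5 nM R1881 final.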

[9] = target: Androgen receptor (Homo sapiens) (UniProt P10275); assay: qHTS assay to identify small molecule antagonists of the androgen receptor (AR) signaling pathway using the MDA cell line in the presence of 0.5 nM R1881 (AID 1259243); note: nearly all actives have a fitted effect of over 50% in size; note: potency is the fitted concentration of half-maximal effect
Androgen receptor (Homo sapiens), sequence (P10275 whole entry, looked up): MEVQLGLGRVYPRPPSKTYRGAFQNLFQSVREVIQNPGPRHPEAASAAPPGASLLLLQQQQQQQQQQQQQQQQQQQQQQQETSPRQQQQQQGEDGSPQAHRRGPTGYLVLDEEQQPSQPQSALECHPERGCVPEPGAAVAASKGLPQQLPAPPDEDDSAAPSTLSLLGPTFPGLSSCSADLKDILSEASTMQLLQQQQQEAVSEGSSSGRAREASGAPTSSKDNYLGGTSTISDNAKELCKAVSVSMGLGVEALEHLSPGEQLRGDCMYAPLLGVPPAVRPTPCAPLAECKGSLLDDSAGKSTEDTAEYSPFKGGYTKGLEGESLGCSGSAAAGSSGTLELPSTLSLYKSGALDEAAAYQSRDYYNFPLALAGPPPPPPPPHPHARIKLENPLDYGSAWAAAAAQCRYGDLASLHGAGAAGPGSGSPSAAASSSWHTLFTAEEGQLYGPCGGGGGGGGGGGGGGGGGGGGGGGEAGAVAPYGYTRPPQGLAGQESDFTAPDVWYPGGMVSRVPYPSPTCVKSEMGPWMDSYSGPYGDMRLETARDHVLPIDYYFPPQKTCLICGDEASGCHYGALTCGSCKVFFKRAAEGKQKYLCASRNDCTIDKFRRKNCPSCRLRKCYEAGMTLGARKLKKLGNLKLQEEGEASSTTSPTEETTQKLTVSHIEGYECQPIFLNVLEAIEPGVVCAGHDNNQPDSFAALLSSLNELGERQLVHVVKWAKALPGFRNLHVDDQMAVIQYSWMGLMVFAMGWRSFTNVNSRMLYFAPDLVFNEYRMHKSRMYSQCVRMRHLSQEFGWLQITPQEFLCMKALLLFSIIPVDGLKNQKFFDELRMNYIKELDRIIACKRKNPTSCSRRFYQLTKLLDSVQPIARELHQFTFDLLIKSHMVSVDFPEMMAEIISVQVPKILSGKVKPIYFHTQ
Method in brief: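 Luminescent reporter readout (ONE-Glo, 30 min, room temperature) after 16 hr co-treatment of MDA-kb2 cells with test compounds and 0.5 nM R1881 final, at 37C without CO2. The MMTV-driven luciferase responds to both AR and GR.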

[10] = qHTS assay to identify small molecule phospholipidosis (PLD) inducers (AID 1259344; active = well fitted curve in the direction sought with a large enough effect; an effect the other way counts as inactive or inconclusive)
Method in brief: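 After 4 h attachment on collagen I, HepG2 cells were dosed with compound alongside LipidTOX Red, kept 24 h at 37 C, fixed, and imaged for lamellar phospholipid pits.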

[11] = qHTS assay to identify small molecule HDAC inhibitors (AID 1259364); note: top concentration of the series differs between compounds; nearly all actives have a fitted effect of over 45% in size
Method in brief: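 Luminescence read after 30 min room-temperature HDAC-Glo incubation measures cellular class I/II HDAC activity. Compounds were applied for 2 hr at 37 C to HCT-116 wild-type cells seeded the day before.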

[12] = qHTS assay to identify small molecule HDAC inhibitors - cell viability counter screen (AID 1259365)
Method in brief: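 Counter screen in wild-type HCT-116 cells: compounds dissolved in DMSO are pin-transferred onto overnight-plated cells and left 2hr at 37C. ATP-based CellTiter-Glo luminescence then measures viable cells.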

[13] = qHTS assay to identify small molecule agonists of the sonic hedgehog signaling (Shh) pathway (AID 1259368; calls by dose curve;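 note: NIH/3T3-derived 3T3Gli1-Luc cells carrying a stable Gli1-driven firefly luciferase reporter; series mostly up to about 92 µM; nearly all actives have a fitted effect of over 15% in size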)
Method in brief: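 Luminescence was read after 30 min at room temperature with luciferase reagent. Before that, 3T3Gli1-Luc cells (NIH/3T3 clone, stable Gli1-Luc reporter; 2,000/well) were exposed to compounds for 24 hr at 37C, 5% CO2, compounds being added 4 hr post-plating.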

[14] = A CellTox Green Cytotoxicity Assay to monitor cytotoxicity in HEK293 cells - 8 hour (AID 1224884); note: nearly all actives have a fitted effect of over 35% in size
Method in brief: as §1

[15] = qHTS RealTime-Glo MT Cell Viability Assay in HepG2 cells - 16 hour (AID 1224885); note: nearly all actives have a fitted effect of over 50% in size; note: potency is the fitted concentration of half-maximal effect
Method in brief: as §3

[16] = qHTS RealTime-Glo MT Cell Viability Assay in HEK293 cells - 24 hour (AID 1224886); note: nearly all actives have a fitted effect of over 50% in size; note: potency is the fitted concentration of half-maximal effect; for activity change, negative = cytotoxicity: top concentration of the series differs between compounds
Method in brief: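 Tox21 10K qHTS, HEK293, 600 cells/well, RealTime-Glo reagent co-dispensed with cells; 5 h preincubation, compound by pintool, 37 C, luminescence at 0–40 h.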

[17] = A CellTox Green Cytotoxicity Assay to monitor cytotoxicity in HepG2 cells - 8 hour (AID 1224890); note: nearly all actives have a fitted effect of over 45% in size
Method in brief: as §2

[18] = target: Estrogen receptor (Homo sapiens) (UniProt P03372); assay: qHTS assay to identify small molecule antagonists of the estrogen receptor alpha (ER-alpha) signaling pathway using the BG1 cell line in the presence of 0.1 nM 17-beta-estradiol (AID 1259244); note: nearly all actives have a fitted effect of over 50% in size
Estrogen receptor (Homo sapiens), sequence (P03372 whole entry, looked up): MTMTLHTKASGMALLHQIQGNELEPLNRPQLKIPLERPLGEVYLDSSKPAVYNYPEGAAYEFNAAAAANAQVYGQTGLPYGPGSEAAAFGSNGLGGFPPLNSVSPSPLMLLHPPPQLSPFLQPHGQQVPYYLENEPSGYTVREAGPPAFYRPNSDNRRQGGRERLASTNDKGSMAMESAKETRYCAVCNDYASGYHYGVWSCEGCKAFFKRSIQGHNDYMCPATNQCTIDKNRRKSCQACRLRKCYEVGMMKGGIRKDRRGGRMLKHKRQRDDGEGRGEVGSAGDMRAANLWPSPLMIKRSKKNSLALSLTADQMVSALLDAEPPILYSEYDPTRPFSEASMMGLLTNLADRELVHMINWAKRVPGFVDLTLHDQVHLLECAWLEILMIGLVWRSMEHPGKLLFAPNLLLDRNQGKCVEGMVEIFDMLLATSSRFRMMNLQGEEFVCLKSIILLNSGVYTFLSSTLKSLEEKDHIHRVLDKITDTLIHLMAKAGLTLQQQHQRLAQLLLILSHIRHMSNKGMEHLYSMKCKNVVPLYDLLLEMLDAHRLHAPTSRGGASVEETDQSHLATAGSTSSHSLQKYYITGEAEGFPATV
Method in brief: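 Luciferase luminescence (ONE-Glo, 30 min at room temperature) was read after 22 hr at 37C exposure to compounds plus 17beta-estradiol at 0.1 nM final. Cells were VM7Luc4E2 with endogenous ER-alpha and an ERE-driven luciferase, pre-cultured 5 days in hormone-depleted medium.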

[19] = qHTS assay to identify small molecule agonists of the sonic hedgehog signaling (Shh) pathway - cell viability counter screen (AID 1259366); note: nearly all actives have a fitted effect of over 50% in size
Method in brief: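 Cells are plated at 2,000 per well and left 4hr at 37C, 5% CO2 before compound addition. After 23hr of treatment, CellTiter-Fluor reagent is added for 1hr at 37C and fluorescence is measured.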

[20] = qHTS assay to identify small molecule antagonists of the sonic hedgehog signaling (Shh) pathway - cell viability counter screen (AID 1259367); note: nearly all actives have a fitted effect of over 55% in size
Method in brief: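 Conditioned medium drove Shh signaling in 3T3 Gli1-Luc cells exposed to compounds at 37C and 5% CO2. Viability was determined from CellTiter-Fluor fluorescence, with reagent incubated 1 hr after 23 hr of treatment.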
% is set by controls: 0 for no effect and ±100 for the full control effect.

CCCCCCCCCc1ccc(OCCOCCO)cc1
inactive: Potency [2] | Potency [6] | Potency [10] | Potency [11] | Potency [12] | outcome [13]
active: Potency [1] 14.5 µM | Potency [3] 20.5 µM | Potency [4] 3.25 µM | Potency [5] 14.5 µM | Potency [7] 8.1 µM | Potency [8] 5.74 µM | Potency [9] 2.28 µM

COC(=O)C1=C(C)NC(COC(N)=O)=C(C(=O)OC(C)C)C1c1cccc(Cl)c1Cl (stereo not drawn)
active: Potency [15] 23.9 µM | Potency [16] 26.8 µM | Potency [6] 1.9 µM
inactive: Potency [1] | Potency [2] | Potency [14] | Potency [5] | Potency [17] | Potency [7] | Potency [8] | Potency [9] | Potency [18] | PLD induction [10] -2.54% [at 7.66 µM] | Potency [11] | Potency [12] | outcome [13]

Brc1c2ccccc2c(Br)c2ccccc12
inactive: cytotoxicity increase [1] -2.57% [at 6.97 µM] | cytotoxicity [2] 5.32% [at 6.97 µM] | cytotoxicity increase [3] 2.42% [at 6.97 µM] | activity change, negative = cytotoxic [15] -0.25% [at 6.97 µM] | activity change, negative = cytotoxicity [4] -3.92% [at 6.97 µM] | activity change [5] -0.0109% [at 6.97 µM, active compounds read high] | activity change, negative = cytotoxicity [6] 2.26% [at 6.97 µM] | cytotoxicity increase [17] 2.74% [at 6.97 µM] | activity change, negative = cytotoxicity [7] 3.89% [at 8.39 µM] | viability change, negative = cytotoxic [8] 2.88% [at 8.39 µM] | activity change, negative = inhibition [18] 0.899% [at 8.39 µM] | activity change, negative = inhibition [11] 3.07% [at 8.39 µM] | activity change, negative = cytotoxicity [12] 1.69% [at 8.39 µM] | viability change, negative = cytotoxic [19] 2.56% [at 8.39 µM] | viability change, negative = cytotoxic [20] -7.11% [at 8.39 µM] | activity change [13] -0.511% [at 8.39 µM]

CC(=O)c1ccc2c(c1)N(CCCN(C)C)c1ccccc1S2
inactive: Potency [1] | Potency [2] | Potency [14] | Potency [15] | Potency [16] | Potency [4] | Potency [5] | Potency [6] | Potency [17] | Potency [7] | Potency [8] | Potency [18] | Potency [12] | outcome [13]

CC/C=C\CCOC(=O)CC
inactive: Potency [1] | Potency [2] | Potency [14] | Potency [15] | Potency [16] | Potency [4] | Potency [5] | Potency [6] | Potency [17] | Potency [7] | Potency [8] | Potency [11] | Potency [12] | Potency [19] | Potency [20] | outcome [13]

CNC(=O)CN(CCN(CCN(CC(=O)[O-])CC(=O)NC)CC(=O)[O-])CC(=O)[O-].O.[Gd+3]
inactive: Potency [1] | Potency [2] | Potency [14] | Potency [15] | Potency [16] | Potency [4] | Potency [5] | Potency [6] | Potency [17] | Potency [7] | Potency [8] | Potency [18] | Potency [10] | Potency [11] | Potency [12] | Potency [19] | Potency [20] | outcome [13]

COc1cc2nc(Cl)nc(N)c2cc1OC
inactive: Potency [1] | Potency [2] | Potency [14] | Potency [15] | Potency [5] | Potency [17] | Potency [7] | Potency [8] | Potency [9] | Potency [18] | Potency [11] | Potency [12] | Potency [19] | Potency [20] | outcome [13]
